# Measurements as given in PubChem BioAssay (NCATS).
# Results filed as inconclusive are left out. Activity calls are given as the source filed them. Unless noted, calls follow the shape of the dose curve; as a rule, active = well fitted curve in the direction sought with a large enough effect; inconclusive = small, poorly fitted or top-dose-only effect, or another doubt; inactive = no such curve, though single readings can be large; an effect the other way counts as inactive or inconclusive.
# Experiments:
# [1] = molecular target: Cytochrome P450 3A4 (Homo sapiens) (UniProt P08684); test: qHTS Assay for Inhibitors and Substrates of Cytochrome P450 3A4 (AID 884); also: nearly all actives have a fitted effect of over 50% in size; also: potency is read from the fitted curve at half-maximal effect; as to activity change, negative = inhibition: % is scaled to controls: 0 for no effect and ±100 for the full control effect
# Summary of the method: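 20 nM human CYP3A4 with 25 uM Luciferin-PPXE (at KM) in 200 mM KPO4, preincubated 10 min with compound; NADPH regeneration started a 60 min RT reaction. Luciferin detected by luminescence, normalized to 57 uM ketoconazole as full inhibition.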
# [2] = molecular target: Cytochrome P450 3A4 (Homo sapiens) (UniProt P08684); test: qHTS Assay for Activators of Cytochrome P450 3A4 (AID 885); also: nearly all actives have a fitted effect of over 65% in size
# Summary of the method: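 Signal was normalized against complete inhibition by 57 uM ketoconazole. The reaction used 20nM CYP3A4 with 25uM Luciferin-PPXE, 10-min compound preincubation and a 60-min NADPH-supported step at RT.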
# [3] = qHTS Assay for Lipid Storage Modulators (AID 1519; calls by dose curve; as to activity change, negative = inhibition: % is scaled to controls: 0 for no effect and ±100 for the full control effect); conditions: Drosophila S3 cells, BODIPY lipid droplet/cell ratio, laser cytometry, cells loaded with oleic acid; for activity change, negative = inhibition: at 57.5 µM (top of the series)
# Summary of the method: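 Cells seeded at 5,000 per well were treated with compounds over a concentration series and loaded with oleic acid (400 uM, as added). Lipid droplet fluorescence (488 nm excitation, 500-530 nm channel) was read by laser-scanning cytometry and normalized to 20 uM Triacsin C.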
# [4] = molecular target: DNA dC->dU-editing enzyme APOBEC-3G (Homo sapiens) (UniProt Q9HC16); test: qHTS for inhibitors of Vif-A3G interactions: Validation (AID 588379); also: 0% is about no effect
# Summary of the method: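 HeLa cells stably expressing Vif and A3G-eYFP, 700 cells/well, incubated overnight at 37 deg C, then exposed to compound overnight at 37 deg C. Inhibition of Vif-mediated degradation read as increased yellow fluorescence (Ex 488/Em 500-530) by laser-scanning cytometry.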
# [5] = Confirmation and Secondary Assay for Modulators of Hemoglobin Beta Chain Splicing at IVS2 654 locus (AID 910);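 also: HeLa cells stably carrying EGFP split by mutant beta-globin IVS2-654 intron; per-well total GFP intensity by laser scanning cytometry after 2-day treatment; % of control where 0% means no effect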
# Summary of the method: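 Readout: per-well total peak green fluorescence (488 nm ex, 500–520 nm em) from objects 5–250 µm, reflecting correct splicing of an EGFP-654 reporter. Compounds were applied for 2 days at 37 °C to overnight-plated HeLa EGFP-654 cells; controls were DMSO and 500 nM IVS2-654 PNA.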
# [6] = Confirmation and Secondary Assay for Modulators of Hemoglobin Beta Chain Splicing at IVS2 705 locus (AID 930);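 also: HeLa cells stably expressing the EGFP-705 splicing reporter; % of control where 0% means no effect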
# Summary of the method: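 Restored EGFP fluorescence after 2-day compound exposure reports splicing correction in IVS2-705 EGFP reporter HeLa cells; positive control was 500 nM splice-blocking PNA oligo. Signal measured as well total peak GFP intensity (488 nm excitation).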
# [7] = measured here: cell count channel max response
# [8] = measured here: lipid channel max response
# Sequence of DNA dC->dU-editing enzyme APOBEC-3G (Homo sapiens) (Q9HC16 whole entry, looked up): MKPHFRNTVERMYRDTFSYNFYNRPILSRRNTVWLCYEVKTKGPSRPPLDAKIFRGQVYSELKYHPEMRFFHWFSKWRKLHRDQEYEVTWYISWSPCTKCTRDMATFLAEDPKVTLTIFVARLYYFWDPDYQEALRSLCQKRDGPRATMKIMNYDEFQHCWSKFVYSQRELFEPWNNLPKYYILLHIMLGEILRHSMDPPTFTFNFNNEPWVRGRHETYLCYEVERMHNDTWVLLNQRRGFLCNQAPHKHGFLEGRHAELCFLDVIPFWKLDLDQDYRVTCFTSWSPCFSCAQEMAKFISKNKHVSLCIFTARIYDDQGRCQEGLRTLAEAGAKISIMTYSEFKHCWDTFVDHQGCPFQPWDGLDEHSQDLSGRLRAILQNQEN
# Sequence of Cytochrome P450 3A4 (Homo sapiens) (P08684 whole entry, looked up): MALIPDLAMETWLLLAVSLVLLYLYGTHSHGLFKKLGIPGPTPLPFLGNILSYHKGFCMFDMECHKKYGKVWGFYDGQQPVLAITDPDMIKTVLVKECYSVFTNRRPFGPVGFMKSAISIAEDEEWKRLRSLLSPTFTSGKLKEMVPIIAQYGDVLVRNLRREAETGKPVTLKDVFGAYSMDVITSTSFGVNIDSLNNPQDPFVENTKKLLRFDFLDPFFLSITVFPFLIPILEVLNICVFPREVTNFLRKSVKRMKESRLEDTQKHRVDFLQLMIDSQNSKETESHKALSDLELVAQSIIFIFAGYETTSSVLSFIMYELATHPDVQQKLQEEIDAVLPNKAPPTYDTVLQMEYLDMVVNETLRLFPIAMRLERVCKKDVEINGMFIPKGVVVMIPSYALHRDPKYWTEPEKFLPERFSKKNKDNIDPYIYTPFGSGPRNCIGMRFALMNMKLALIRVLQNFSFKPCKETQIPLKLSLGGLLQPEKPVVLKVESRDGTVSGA
Compound,Potency [1],Potency [2],"activity change, negative = inhibition [3]","max response [3, 7] [%]","max response [3, 8] [%]",outcome [4],Potency [5],Potency [6]
CC[C@@H]1OC(=O)[C@@H](C)[C@H](O[C@H]2C[C@@](C)(OC)[C@@H](O)[C@H](C)O2)C(C)[C@H](O[C@H]2O[C@@H](C)C[C@@H](N(C)C)[C@@H]2O)[C@@](C)(O)C[C@H](C)C(=O)[C@@H](C)[C@H](O)[C@@]1(C)O (stereo partly specified),15.8 µM (active),inactive,6.26% (inactive),3.51,7.04,inactive,,
C=C1CC[C@@H]2O[C@@]2(C)CC[C@H]2[C@H]1CC2(C)C,,inactive,1.31% (inactive),22.2,21.2,inactive,,
COc1c2ccoc2nc2c(OC)c(OCC(O)C(C)(C)O)ccc12 (stereo unspecified),,inactive,9.6% (inactive),16.9,29.2,inactive,inactive,inactive
COc1c(C(C)C)oc2cc3oc(=O)ccc3cc12,inactive,,5.54% (inactive),15.7,22.2,,inactive,inactive
COc1ccc2c(c1)OCC(Cc1ccc(O)c(OC)c1)C2=O (stereo unspecified),2 µM (active),inactive,13.3% (inactive),8.4,29.2,,inactive,inactive
CC(=O)OC1CC2C(C)(C)C(=O)C3OC3[C@]2(C)C2CC[C@@]3(C)C(c4ccoc4)OC(=O)C4OC43[C@]12C (stereo partly specified),inactive,,-0.845% (inactive),-15.4,-5.43,,inactive,inactive
CC1O[C@@H](O[C@H]2C(Oc3cc(O)c4c(=O)cc(-c5ccc(O)cc5)oc4c3)OC(CO)C(O)C2O)C(O)C(O)C1O (stereo partly specified),inactive,,4.65% (inactive),16.6,23.3,,inactive,inactive
CC1=C(/C=C/C(C)=C/C=C/C(C)=C/C=C/C=C(C)/C=C/C=C(C)/C=C/C(=O)[C@]2(C)CC(O)CC2(C)C)C(C)(C)CC(O)C1 (stereo partly specified),inactive,,7.14% (inactive),11.8,22.4,,inactive,inactive
COc1ccc2c(c1)OC/C(=C\c1ccc(OC)c(O)c1)C2=O,10 µM (active),inactive,-9.54% (inactive),2.46,-8.22,,inactive,inactive
CC1OC(n2cc(F)c(=O)[nH]c2=O)C(O)C1O (stereo unspecified),inactive,,5.38% (inactive),14,19.9,,inactive,inactive
COC(=O)c1cc(=O)c(O)c2c(O)c(O)ccc2c1,inactive,,-1% (inactive),-7.53,-9.52,,inactive,inactive
CC(C)c1c(O)c(-c2cc3c(c(C(C)C)c2O)CCC2C(C)(C)CCC[C@@]32C)cc2c1CCC1C(C)(C)CCC[C@@]21C (stereo partly specified),inactive,,8.62% (inactive),4.25,16.8,,inactive,inactive
CC(=O)O[C@@]1(C(C)=O)CCC2C3C=C(C)C4=CC(=O)CCC4(C)C3CCC21C (stereo partly specified),inactive,,3.94% (inactive),7.28,12.7,,inactive,inactive
C/C(=C\CO)CCC(C)CCCC(C)CCCC(C)C (stereo unspecified),inactive,,6.09% (inactive),8.07,14.9,,inactive,inactive
COc1ccccc1-c1cc(=O)c2cccc(OC)c2o1,20 µM (active),inactive,6.98% (inactive),13.5,23.2,,inactive,inactive
COc1ccc2c(c1)O[C@@H]1c3ccc(OC)cc3OCC21 (stereo partly specified),inactive,,3.42% (inactive),4.03,9.6,,inactive,inactive
CC(=O)OC1CC[C@]2(C)C(CC(OC(C)=O)[C@]3(C)C2CC[C@@]2(C)C(c4ccoc4)OC(=O)C4O[C@]432)C1(C)C (stereo partly specified),inactive,,15.1% (inactive),12.6,25.6,,inactive,inactive
CCc1ccc2c(O)c3c(cc2c1C(=O)OC)C(=O)c1c(O)ccc(O)c1C3=O,inactive,,12.8% (inactive),5.77,24.1,,inactive,inactive
C=CC1=C(C)/C(=C/c2[nH]c(Cc3[nH]c(/C=C4\NC(=O)C(C)=C4C=C)c(C)c3CCC(=O)O)c(CCC(=O)O)c2C)NC1=O,inactive,,-0.375% (inactive),3.69,3.49,,inactive,inactive
CC1O[C@@H](O[C@H]2C(Oc3cc(O)c4c(c3)OC(c3ccc(O)cc3)CC4=O)OC(CO)C(O)C2O)C(O)C(O)C1O (stereo partly specified),inactive,,6.1% (inactive),13,21.6,,inactive,inactive
C=CCCCCCCCCCCCC(O)CC(O)CO (stereo unspecified) (tested in a mixture with another compound),inactive,,11.1% (inactive),1.75,15.4,,inactive,inactive
O=c1oc2ccccc2cc1O,inactive,,6.16% (inactive),4.09,13.1,,inactive,inactive
Cc1cc(O)c2c(c1O)C(=O)c1c(O)cc(C)c(O)c1C2=O,inactive,,6.96% (inactive),-16.3,-8.79,,inactive,inactive
Nc1nc(O)c2ncn([C@H]3CC[C@@H](CO)O3)c2n1,inactive,,7.72% (inactive),-2.43,2.95,,inactive,inactive
COc1ccc(C(=O)/C=C/c2ccccc2)cc1,inactive,,8.41% (inactive),-9.97,-1.31,,inactive,inactive

Compound,Potency [1],Potency [2],"activity change, negative = inhibition [3]","max response [3, 7] [%]","max response [3, 8] [%]",outcome [4],Potency [5],Potency [6]
COC(=O)CCC(C)C1CCC2C3CC[C@H]4CC(O)CC[C@@]4(C)C3CC(O)[C@]12C (stereo partly specified),inactive,,1.15% (inactive),-3.87,-3.09,,inactive,inactive
CC(C)C1=CC2=CC[C@@H]3[C@](C)(CO)CCC[C@]3(C)C2CC1 (stereo partly specified),inactive,,1.89% (inactive),10.4,14.9,,inactive,
C=CCCCCCCCCCCCc1ccco1,inactive,,3.13% (inactive),16.1,21.7,,inactive,inactive
OCC1OC(n2cnc3c(Cl)ncnc32)C(O)C1O (stereo unspecified),inactive,,1.41% (inactive),10.1,10.3,,inactive,inactive
CCCCCC1C(=O)CCC1CC(=O)OC (stereo unspecified),inactive,,7.58% (inactive),6.16,16,,inactive,inactive
COc1ccc(-c2coc3cc(O)ccc3c2=O)c(O)c1O,inactive,,8.68% (inactive),-1.1,7.57,,inactive,inactive
CC(=O)C1CCC2C3CCC4=CC(=O)CC[C@@]4(C)C3CC[C@]12C (stereo partly specified),inactive,,4.88% (inactive),4.44,13.5,,inactive,inactive
COC(=O)C(O)C1C(C)(C)C(OC(C)=O)C2CC3=C4CC(=O)OC(c5ccoc5)[C@]4(C)CCC3[C@@]1(C)C2=O (stereo partly specified),10 µM (active),inactive,0.311% (inactive),4.91,8.34,,,inactive
COC(=O)[C@]1(C)CCC[C@]2(C)c3ccc(C(C)C)cc3C(=O)CC12 (stereo partly specified),25.1 µM (active),inactive,1.78% (inactive),15.8,18.5,,inactive,inactive
CO[C@@]1(NC(=O)CSCC#N)C(=O)N2C(C(=O)O)=C(CSc3nnnn3C)CSC21 (stereo partly specified),inactive,,5.21% (inactive),4.52,12.5,,inactive,
COC(=O)C(C)c1ccc(C(=O)c2cccs2)cc1 (stereo unspecified),inactive,,9.81% (inactive),-1.55,12.4,,inactive,inactive
C/C=C(/C)C(=O)OC1C(OC(C)=O)[C@@]2(CO)C(O)C[C@@]3(C)C(=CCC4[C@@]5(C)CCC(OC6OC(C(=O)O)[C@@H](O[C@@H]7OC(CO)C(O)C(O)C7O)C(O)[C@H]6O[C@@H]6OC(CO)C(O)C(O)C6O)[C@](C)(CO)C5CC[C@@]43C)C2CC1(C)C (stereo partly specified),inactive,,9.44% (inactive),18,28.7,,inactive,inactive
CC1=C(C(=O)O)N2C(=O)C(NC(=O)C(N)C3=CCC=CC3)C2SC1 (stereo unspecified),inactive,,10.8% (inactive),14,29.2,,inactive,inactive
CC(=O)OC1CC[C@]2(C)C(CC[C@@]3(C)C2C(=O)C=C2C4C(C)C(C)CC[C@@]4(C(=O)O)CCC23C)C1(C)C (stereo partly specified),25.1 µM (active),inactive,0.887% (inactive),18.2,20.8,,inactive,inactive
CCOc1cccc(C(=O)c2ccc(O)c(O)c2O)c1,inactive,,3.56% (inactive),9.44,-1.04,,inactive,inactive
CC(C)CCCC(C)C1CCC2C3CC=C4CC(=O)CC[C@@]4(C)C3CC[C@@]12C (stereo partly specified),inactive,,3.79% (inactive),3.76,6.47,,inactive,inactive
COc1cc2c(cc1O)C(Cc1ccc(O)cc1)[N+](C)(C)CC2 (stereo unspecified),inactive,,12.6% (inactive),6.75,22.8,,inactive,inactive
CCCCCCCCCCCCCCC(C(=O)O)C(O)(CC(=O)OC)C(=O)O (stereo unspecified),inactive,,5.93% (inactive),16.5,25.2,,inactive,inactive
CC(C)C(C)/C=C/C(C)C1CCC2C3=CC=C4CC(O)CCC4(C)C3CCC21C (stereo unspecified),inactive,,4.22% (inactive),8.27,15.2,,inactive,inactive
COc1ccc2c(c1)CCC1C2CC[C@@]2(C)C(O)CCC12 (stereo partly specified),inactive,,6.39% (inactive),9.55,16.1,,inactive,inactive
CSC(N)=NCCCC(N)C(=O)O (stereo unspecified),inactive,,1.56% (inactive),5.01,8.49,,inactive,inactive
CC(C)CCCC(C)C1CCC2C3C(=O)C=C4CC(O)CC[C@@]4(C)C3CC[C@@]12C (stereo partly specified),inactive,,-2.06% (inactive),8.46,5.18,,inactive,inactive
C#CCCCCCCCCCCCC(O)CC(O)CO (stereo unspecified),,inactive,15.6% (inactive),3.34,18.3,,inactive,inactive
COc1ccc(C2OC3C(CO)OC(n4cnc5c(=O)[nH]c(N)nc54)C3O2)cc1 (stereo unspecified),inactive,,1.28% (inactive),11.1,13.1,,inactive,inactive
CC1(C)OC2CC3C4CCC5=CC(=O)CCC5(C)C4(F)C(O)CC3(C)[C@]2(C(=O)CCl)O1 (stereo partly specified),,inactive,8% (inactive),13.8,26.2,,,
